# From PubChem BioAssay (NCI)
# Compounds without any hit were thinned out: in the full panel of roughly 83,000, 20% have a hit.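 For each line, cells grew in 96-well plates with the test compound present at a single concentration for 48 hours.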 A number with no mark means an inactive call. Calls of active or inactive are those of the source. The calls were made as follows: active = growth percent below 10; inactive = the rest.
# Experiments:
# Test in all cases: NCI-60 one-dose screen, 48 h (100 = growth as untreated, 0 = no growth, -100 = all killed)
# RPMI-8226 leukemia = conditions: 10 µM unless noted
# OVCAR-8 ovarian = conditions: 10 µM unless noted
# OVCAR-5 ovarian = conditions: 10 µM unless noted
# OVCAR-4 ovarian = conditions: 10 µM unless noted
# SK-OV-3 ovarian = conditions: 10 µM unless noted
# IGROV1 ovarian = conditions: 10 µM unless noted
# OVCAR-3 ovarian = conditions: 10 µM unless noted
# HS 578T breast = conditions: 10 µM
# NCI/ADR-RES ovarian = conditions: 10 µM unless noted
# T-47D breast = conditions: 10 µM unless noted
# BT-549 breast = conditions: 10 µM unless noted
# MDA-MB-435 melanoma = conditions: 10 µM unless noted
# SW-620 colon = conditions: 10 µM unless noted
# MCF7 breast = conditions: 10 µM unless noted
# HCT-116 colon = conditions: 10 µM unless noted
# HCC-2998 colon = conditions: 10 µM unless noted
# KM12 colon = conditions: 10 µM unless noted
Structure (SMILES),growth (RPMI-8226 leukemia),growth (OVCAR-8 ovarian),growth (OVCAR-5 ovarian),growth (OVCAR-4 ovarian),growth (SK-OV-3 ovarian),growth (IGROV1 ovarian),growth (OVCAR-3 ovarian),growth (HS 578T breast),growth (NCI/ADR-RES ovarian),growth (T-47D breast),growth (BT-549 breast),growth (MDA-MB-435 melanoma),growth (SW-620 colon),growth (MCF7 breast),growth (HCT-116 colon),growth (HCC-2998 colon),growth (KM12 colon)
C=CCn1c(SCC(=O)Nc2ccc(/C(C)=N\O)cc2)nnc1-c1cc(-c2ccc(Cl)cc2)nc2ccccc12,9% (active),24%,56.7%,35%,52.6%,-13.8% (active),31.1%,67.1%,2.18% (active),7.73% (active),33.5%,30.8%,41.1%,14%,19.5%,21%,16.5%
CC(C)COC(=O)NC(C)(C)C,103%,103%,97.9%,106%,103%,107%,105%,–,106%,99.6%,102%,107%,99.4%,90.8%,105%,97%,113%
CN1CCN(Cc2ccc(NC(=O)c3cncc(C#Cc4cnc5cccnn45)c3)cc2C(F)(F)F)CC1,-20.1% (active),5.17% (active),12.7%,-21.7% (active),7.64% (active),5.12% (active),1.49% (active),-17.3% (active),18.3%,30.7%,6.96% (active),1.81% (active),-3.38% (active),3.61% (active),3.88% (active),9.55% (active),-12.3% (active)
CC1=C(C(=O)Nc2ccc(F)cc2)C(c2ccc(C)cc2)C2=C(CC(C)(C)CC2=O)N1 (stereo not given),99.2%,98.3%,93.1%,90.8%,100%,104%,92.7%,77.4%,89.9%,85.2%,97.2%,94.9%,81.9%,91.1%,96.3%,107%,102%
CC(=O)Nc1nonc1-c1nc2ccccc2n1Cc1ccc(C(C)(C)C)cc1,58%,78.4%,93.5%,81%,88.9%,78.7%,71.3%,27.1%,59.7%,72.9%,93.2%,86%,–,58.9%,66.9%,–,69.3%
O=C(c1ccc(C(F)(F)F)c(Cl)c1)N(Cc1ccc(Cl)cc1)c1ccc(-c2cc(C(F)(F)F)[nH]n2)c(O)c1,1.58% (active),11%,17.3%,19.9%,-4.32% (active),15.2%,6.9% (active),3.66% (active),2.97% (active),–,14.6%,10.1%,17.2%,4.31% (active),3.75% (active),–,10%
CCc1oc2ccccc2c1C(=O)c1cc(I)c(O)c(I)c1,55.2%,56.7%,86.5%,71%,105%,50.5%,13.6%,49.2%,-6% (active),98.9%,39.3%,-25.9% (active),19.2%,33.8%,22.3%,53.3%,27.2%
F,22.4% [6.87 mM],30% [6.87 mM],10.6% [6.87 mM],76.2% [6.87 mM],8.2% [6.87 mM] (active),53.5% [6.87 mM],71.5% [6.87 mM],–,8.42% [6.87 mM] (active),18.2% [6.87 mM],5.2% [6.87 mM] (active),-26.3% [6.87 mM] (active),–,30.7% [6.87 mM],8.71% [6.87 mM] (active),24.4% [6.87 mM],9.89% [6.87 mM] (active)
O=C(/C=C/c1ccccc1)n1c(-c2ccccc2)nc2ccccc21,105%,98.9%,95.7%,101%,110%,105%,111%,104%,104%,97.3%,112%,99.9%,102%,97.5%,109%,–,104%
